Experimental data as given in PubChem BioAssay AID492952 (Southern Research Specialized Biocontainment Screening …, 2010).
In all, about 2,300 compounds went through this assay and about 1,500 (65%) were called active. The set was probably picked from earlier hits. Some of the results follow. Potency and affinity values are given separately. A number with no mark means an inactive call. The rule behind the calls is not given here.

experiment: replicating M. tuberculosis growth inhibition, dose response, non-replicating M. tuberculosis project, H37Rv (AID 492952); conditions: series mostly up to 50 µM; inhibition: at the top concentration;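 note: Mycobacterium tuberculosis grown in culture; growth inhibition read after a week of incubation; 0% = bacteria alone untreated and 100% = bacteria with high antibiotic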

Point of comparison: CCOC(=O)c1ccc(NC(=O)NS(=O)(=O)c2ccc(C)cc2)cc1, “inhibition” value 3.68%. Against it:
- CCCCCCOc1ccc(C(=O)O)cc1C#N — lower, -1.62%
- O=C(NCc1ccco1)c1nc2ccccc2s1 — lower, 2.82%
- CC(C)(C)CC(=O)NC(=S)NCc1ccco1 — lower, -5.48%
- COc1ccc(S(=O)(=O)N(C(C)=O)c2ccc(OC(C)=O)c3ccccc23)cc1[N+](=O)[O-] — higher, 16.4%
- Cc1nc2scc(-c3ccccc3)c2c(=O)o1 — higher, 5.68%
- CCOC(=O)c1ccc(NC(=O)CCSCCc2ccccn2)cc1 — lower, 0.82%
- Cc1ccc(CCC(=O)Nc2ccc([N+](=O)[O-])cc2)o1 — lower, 2.46%
- O=C(NNc1ccc([N+](=O)[O-])cc1)C1CC2CCCC(C1)C2=O (centres undefined) — higher, 4.15%
- CC(NC(=O)c1cccc(F)c1)C1CC2CCC1C2 (centres undefined) — lower, -1.67%
- O=C(N/N=C/C=C/c1ccccc1)c1cccs1 — lower, 2.93%
- O=C(Nc1cccnc1)c1cc(Cl)ccc1Cl — lower, 2.63%
- Cn1c(-c2cccc([N+](=O)[O-])c2)cnc1NCc1cccc(F)c1 — lower, -0.03%
- Cc1ccccc1C1=N/C(=C/c2cccnc2)C(=O)O1 — lower, -9.98%
- O=C1OC(/C=C/c2ccccc2)=NC/1=C\c1cccnc1 — higher, 8.72%
- Cc1cc(OCCCn2ccnc2)ccc1C(C)C — higher, 8.68%
- O=C(COc1ccc2ccccc2c1Br)N1CCCC1 — higher, 11.9%
- O=S(=O)(c1ccc(Cl)c2ccccc12)N1CCCC1 — lower, -2.3%
- Cc1ccc(C(=O)COC(=O)CCc2ccc(S(=O)(=O)N3CCCCC3)cc2)cc1 — lower, -2.89%
- COc1cc(NC(=O)N2CCOCC2)cc(OC)c1 — lower, 2.67%
- CCOC(=O)C1CCCN(Cc2nc(Cc3ccccc3Cl)no2)C1 (centres undefined) — lower, -3.11%
- O=C(COc1c(Br)cc(Br)c2cccnc12)N1CCCCC1 — lower, 1.93%
- Cc1cc(C)nc(SC2CC(=O)N(c3ccc(C)c(C)c3)C2=O)n1 (centres undefined) — lower, -0.48%
- CC(=O)Nc1ccc(NC(=O)[C@@H]2CCCC[C@@H]2C(=O)O)cc1 — higher, 6.64%
- Cc1nc(C(=O)Nc2ccccc2)sc1C(=O)Nc1ccccc1 — lower, -3.5%
- NC(=O)N/N=C\c1cc(Br)ccc1O — lower, 1.43%
- NC(N)=N/N=C/c1cc([N+](=O)[O-])ccc1O — lower, -0.86%
- O=C1N=c2ccccc2=C1c1c(O)n(-c2cccc(F)c2)[nH]c1=O — higher, 4.88%
- Cc1ccc(C(=O)O/N=C(\N)c2cccc([N+](=O)[O-])c2)cc1 — higher, 8.71%
- N/C(=N\OC(=O)c1cccc(Br)c1)c1ccc([N+](=O)[O-])cc1 — lower, -3.85%
- O=C(Cc1c(F)cccc1Cl)Nc1ncc([N+](=O)[O-])s1 — higher, 6.48%
- N/C(=N\OC(=O)c1cccc2ccccc12)c1cccnc1 — higher, 11.1%
- CCCNC(=O)NC(=O)COc1ccc2oc3ccccc3c2c1 — higher, 7.11%
- O=C(COc1ccccc1)Nc1ccc(F)cc1 — higher, 8.73%
